Usually AC50 stands for the concentration at which the activity in the assay is half-maximal.

The structures appear in SMILES notation. Among all 16,000 compounds or so, about 5,700 (36%) were called active. Another 24% or so got no clear call; they are omitted. This is one part of the list. Unmarked numbers belong to inactive results. The call rests on the fitted dose curve; in most records, active means well fitted curve in the direction sought with a large enough effect; inconclusive means small, poorly fitted or top-dose-only effect, or effect the other way; inactive means no such curve, though single readings can be large or run the other way.
On the % scale 0 is the no-effect control and ±100 the full control effect.

For the test, the target named is Cytochrome P450 1A2 (Homo sapiens) (UniProt P05177). In words: Cytochrome panel assay with activity outcomes. Conditions: recombinant CYP, pro-luciferin dealkylation, luminescence, p450-cyp1a2; series mostly up to 57.1 µM; activity, negative = inhibition: at the top concentration.
Sequence of Cytochrome P450 1A2 (Homo sapiens) (P05177 whole entry, looked up): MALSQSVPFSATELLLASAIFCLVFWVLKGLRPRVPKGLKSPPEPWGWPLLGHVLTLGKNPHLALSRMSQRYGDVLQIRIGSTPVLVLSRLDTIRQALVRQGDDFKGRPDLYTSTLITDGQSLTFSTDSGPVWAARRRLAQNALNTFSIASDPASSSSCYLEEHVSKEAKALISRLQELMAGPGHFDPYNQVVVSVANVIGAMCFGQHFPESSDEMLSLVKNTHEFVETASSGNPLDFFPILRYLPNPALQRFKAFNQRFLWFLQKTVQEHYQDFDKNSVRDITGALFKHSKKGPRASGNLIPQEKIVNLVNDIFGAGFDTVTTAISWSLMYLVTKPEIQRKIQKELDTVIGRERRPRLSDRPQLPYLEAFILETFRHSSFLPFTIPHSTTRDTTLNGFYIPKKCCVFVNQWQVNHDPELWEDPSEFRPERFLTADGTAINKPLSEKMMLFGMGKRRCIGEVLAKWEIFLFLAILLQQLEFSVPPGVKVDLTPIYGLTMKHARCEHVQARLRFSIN
In the case of `Cc1ccc(C)c(/C(O)=C2\C(=O)C(=O)N(Cc3cccnc3)C2c2cccnc2)c1` (centres undefined), the AC50 was 25.1 µM (active).
Turning to `Cc1cc2ccccc2c[n+]1CC(O)C[n+]1cc2ccccc2cc1C`, the activity, negative = inhibition is -17.4% [at 11.4 µM].
In the case of `COCCCNC(=O)Cn1nc(-c2ccccc2OC)ccc1=O`, the “activity, negative = inhibition” value is -16%.
With `COc1ccc(/C=N/NC(N)=S)cc1OC(=O)c1cccc2ccccc12`, the half-maximal activity concentration (AC50) is 1.58 µM (active).
For `CN(C)c1ccccc1CN1CCCN(Cc2ccccc2N(C)C)C1c1ccncc1`, the activity, negative = inhibition is 3.06% [at 11.4 µM].
`CCCC[C@H]1C[C@@H]1[C@@H]1N(P(=O)(c2ccccc2)c2ccccc2)[C@](CO)(c2ccccc2)CC12CC2`: the “activity, negative = inhibition” value was -20.5%.
Regarding `CCN(CC)CCOC(=O)C(c1ccccc1)c1ccccc1`, the AC50 was 5.01 µM (active).
The same measure, in the same setting: the result for `CCCC(=O)Nc1nnc(Cc2ccccc2)s1` reads 12.6 µM (active); that for `Cc1noc(C)c1-c1ccc2ncnc(NCc3cccnc3)c2c1`, 0.316 µM (active).
On the same count and under the same terms, as for `Cc1ccc(Nc2ncccc2C(=O)NCc2cccs2)c(C)c1`, the figure is 1 µM (active).
For `CN1CCN(c2ncc3nc(-c4cn(C)c5ccccc45)c(=O)n(CCc4ccccc4)c3n2)CC1`, the “activity, negative = inhibition” value was -19.4%.
Consider `CC12CCC(C(=O)O)(C/C1=N\O)C2(C)C` (centres undefined), for which the “activity, negative = inhibition” value is -24.9%.
`CC(=O)OCC(=O)[C@]12OC(C)(C)O[C@@H]1C[C@H]1[C@H]3CC=C4C[C@@H](O)CC[C@]4(C)[C@H]3CC[C@]12C`: the activity, negative = inhibition was 4.12% [at 11.4 µM].
As to `CC(=O)NCCNc1ncnc2ccc(-c3c(C)noc3C)cc12`, the AC50 was 15.8 µM (active).
With `O=C1[C@H]2[C@H]3[C@H](O)[C@H](O)C/C(=N/OC[C@@H](O)COCc4ccco4)[C@H]3CC[C@@H]2C(=O)N1Cc1ccccc1`, the activity, negative = inhibition was -10.7% [at 11.4 µM].
On the same count and under the same terms, the result for `C[C@@H]1NC(=O)C/C=C\[C@@H](C)[C@@H]2C=C[C@H](O)[C@@H](COC(=O)[C@H](C)NC(=O)C/C=C\[C@@H](C)[C@@H]3C=C[C@H](O)[C@@H](COC1=O)O3)O2` reads -3.28% [at 11.4 µM].
Consider `O=C(c1ccco1)N1CCC2(CC1)CN(c1ccccc1)C2`, for which the “activity, negative = inhibition” value was -12.3%.
Regarding `O=C(NCCc1ccc(Cl)cc1)c1ncn[nH]1`, the AC50 is 20 µM (active).
Turning to `FC(F)(F)c1ccccc1-c1cc(N2CCNCC2)ncn1`, the AC50 is 5.01 µM (active).
As to `O=C(O)C1(C(=O)O)CCN(S(=O)(=O)c2ccccc2)CC1`, the “activity, negative = inhibition” value was 13.9% [at 2.29 µM].
As to `CN(C)c1ccc(-c2cc(NCc3ccccc3)ncn2)cc1`, the AC50 is 1 µM (active).
Consider `CC1=N/C(=C\c2ccc([N+](=O)[O-])cc2)C(=O)N1c1ccc(Cl)cc1`, for which the “activity, negative = inhibition” value is -20.6%.
In the case of `CCOC(=O)C(=CNc1cccc(C)c1C)C(=O)OCC`, the “activity, negative = inhibition” value is -19.1%.
As to `Cc1cccc2cc(=O)[nH]c(C)c12`, the AC50 was 14.1 µM (active).
The same measure, in the same setting: the result for `O=C(CSc1nnc(-c2ccccc2)n1-c1ccccc1)c1cccs1` reads 14.1 µM (active); that for `COc1ccccc1-c1nnc(NC(C)=O)s1`, 1.26 µM (active).
Same read-out and setting: as for `Cc1ccc(O)c(-c2cc(C(F)(F)C(F)F)nc(-c3ccccc3)n2)c1`, the figure is 2.82 µM (active).
In the case of `CCOC(=O)CSc1n[nH]c(-c2cccnc2)n1`, the concentration at half-maximal activity (AC50) was 2.51 µM (active).
In the case of `c1ccc(-c2c3ccccc3nc3[nH]c4ccccc4c23)cc1`, the AC50 is 0.501 µM (active).
As for `c1ccc2c(c1)oc1c(NCCCn3ccnc3)ncnc12`, the AC50 was 0.0562 µM (active).
As to `CC(C)(C)c1ccc(OC(=O)Cn2c(C(F)(F)F)nc3ccccc32)cc1`, the “activity, negative = inhibition” value is -33.8%.
With `CC1CCN(C(=O)c2ccc(COc3ccccc3Cl)o2)CC1`, the AC50 is 3.16 µM (active).
Turning to `COc1cccc(C(=O)/C=C/c2ccc(SC)cc2)c1`, the AC50 was 2.51 µM (active).
Still for that read-out and setting: as for `Cc1noc(C)c1-c1ccc2ncnc(NCc3cccs3)c2c1`, the figure is 0.398 µM (active).
Consider `Cc1ccc(-c2ccc(/C=N\NC(=O)c3cc4c(ccc5ccccc54)o3)o2)cc1[N+](=O)[O-]`, for which the AC50 is 22.4 µM (active).
On to `CCOC(=O)c1cncc(C(=O)O)c1`, for which the “activity, negative = inhibition” value is -1.87%.
Still for that read-out and setting: the result for `COc1ccc(N(C)C(=O)c2ccc3nc(-c4ccccc4)c(-c4ccccc4)nc3c2)cc1` reads -19.6%; that for `CC(C)NC(=O)N1CC[C@@]2(CCCN(C(=O)c3cccc(F)c3)C2)C1`, 1.3%.
In the case of `CC1=NN(c2ccccc2)C(=O)/C1=C\N1CC(C)OC(C)C1` (centres undefined), the “activity, negative = inhibition” value was -23.7%.
In the case of `O=C1[C@@H]2[C@@H]3C=C[C@H]([C@@H]2C(=O)N1CN1CCSCC1)[C@@H]1[C@@H]2C(=O)N(CN4CCSCC4)C(=O)[C@@H]2[C@H]31`, the activity, negative = inhibition is -13.4% [at 11.4 µM].
With `CN(CCO)Cc1ncccc1O`, the “activity, negative = inhibition” value was -10% [at 2.29 µM].
For the molecule `COc1ccc(C)cc1NC(=O)CCC(=O)Nc1nnc(C(F)(F)F)s1`, the “activity, negative = inhibition” value was -6.76%.
For `Nc1ccccc1S(N)(=O)=O`, the activity, negative = inhibition was -0.711% [at 25.6 µM].
For the molecule `CCn1c(SCc2ccc(C#N)cc2)nnc1-c1ccc(S(=O)(=O)N2CCCCC2)cc1`, the “activity, negative = inhibition” value was -23.3%.
With `COCCn1c(=O)c(-c2ccc(F)cc2)nc2cncnc21`, the AC50 is 0.501 µM (active).
On the same count and under the same terms, the result for `C/C(=N\OC(=O)NC1CCCCC1)c1sc(-c2ccccc2)nc1C` reads 7.08 µM (active).
For the molecule `O=C(O)c1cscc1Cc1cccs1`, the activity, negative = inhibition is -18.8% [at 11.4 µM].
Take `N#C[C@H](Cc1ccc(O)cc1)c1ccc(O)cc1`: the AC50 is 12.6 µM (active).
On to `CC(C)(C)C(=O)NC(=S)NCCc1ccccc1`, for which the AC50 is 7.08 µM (active).

The values above are taken from PubChem BioAssay AID1851 (National Center for Advancing Translational Sciences (NCATS), 2009).
